Several values for one entry are separate records, joined by “and”; a condition that tells them apart may be missing. Equal values may be shown once. Where a name gives a salt, the structure may show the parent alone. ± gives the standard deviation of the averaged measurements.

These results are taken from the supplement of paper PMC8699584.

One assay has as its system Molm13. In words: cell viability relative to DMSO control (bortezomib = 0%); higher = less growth inhibition. The settings on record: 10 nM; 72 h. In short, it runs like this:
(§1)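 Cell viability was assessed by CellTiter-Glo luminescence. Acute myeloid leukemia cells were seeded at 1000 cells per well in 50 µL on a 384-well library of 679 compounds at a single 10 nM dose for 72 h. Per-plate linear regression set DMSO-treated cells at 100% and positive-control-treated cells at 0%.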

Another assay has as its system Mv4-11. The description is as above. The settings on record: 10 nM; 72 h. In short, it runs like this: as §1

What is called cell viability is a read-out of living cells in per cent, often relative to untreated cells. Take `Nc1cc(C(F)(F)F)c(-c2cc(N3CCOCC3)nc(N3CCOCC3)n2)cn1` [BKM120 (NVP-BKM120, Buparlisib)]: the cell viability was 93.7 ± 4.8% in the assay with Molm13 and 99.8 ± 2.8% in the assay on Mv4-11.
Regarding `O=C(NOC[C@H](O)CO)c1ccc(F)c(F)c1Nc1ccc(I)cc1F`, the cell viability with Molm13 is 89.4% and 96.2%; in the assay with Mv4-11 it was 95.5% and 86.8%.
`COc1ccc(S(=O)(=O)N(C(C)=O)c2ccccc2/C=C/c2cc[n+]([O-])cc2)cc1`: the cell viability is 98.3 ± 18% with Molm13 and 104 ± 27% with Mv4-11.
On the same counts, the results for `Cc1ccc(C(=O)Nc2ccc(CN3CCN(C)CC3)c(C(F)(F)F)c2)cc1C#Cc1cnc2cccnn12` are 6.99 ± 13% and 3.31 ± 4.5%.
In the case of `CC(C)n1nc(-c2cc3cc(O)ccc3[nH]2)c2c(N)ncnc21`, the cell viability with Molm13 stood at 103 ± 11%; in the assay with Mv4-11, 96.2 ± 30%.
`CC(C)(C)c1cc(C=C(C#N)C(N)=S)cc(C(C)(C)C)c1O`: the values for the cell viability in the assay on Molm13 and with Mv4-11 were 108 ± 5.4% and 111 ± 3.4%, respectively.
For `O=c1[nH]c(C2CCCN2)nc2c1oc1ccc(Cl)cc12` (configuration not stated), the cell viability in the assay with Molm13 worked out at 96.9 ± 13%; with Mv4-11 it was 107 ± 3.5%.
On the same counts, the results for `C[C@@H]1O[C@@H](O[C@@H]2[C@@H](O)[C@H](OCCc3ccc(O)c(O)c3)O[C@H](CO)[C@H]2OC(=O)/C=C/c2ccc(O)c(O)c2)[C@H](O)[C@H](O)[C@H]1O` [Verbascoside] are 89.4 ± 1.9% and 91.6 ± 5.3%.
On the same counts, the results for `C=CC(=O)Nc1cc2c(Nc3ccc(F)c(Cl)c3)ncnc2cc1OCCCN1CCOCC1` [Canertinib (hydrochloride)] are 93.9 ± 14% and 103 ± 7.2%.
On the same counts, the results for `CC(=O)Nc1nc(C)c(-c2ccc(Cl)c(S(=O)(=O)NCCO)c2)s1` are 104 ± 3.5% and 97.8 ± 21%.
As to `Cc1ccc2nc(-n3[nH]c(C)c(Cc4ccccc4)c3=O)[nH]c2c1`, the figures for the cell viability with Molm13 and in the assay with Mv4-11 were 103 ± 0.84% and 106 ± 4.3%, respectively.
`CN1CCN(c2ccc(C(=O)Nc3n[nH]c4ccc(Cc5cc(F)cc(F)c5)cc34)c(NC3CCOCC3)c2)CC1` [Entrectinib]: the cell viability in the assay with Molm13 was found to be 87.5 ± 7%; with Mv4-11 it was 104 ± 24%.
`N#CC(C#N)=C(N)/C(C#N)=C/c1cc(O)c(O)c(O)c1`: the cell viability in the assay on Molm13 came to 98.1 ± 28%; in the assay on Mv4-11, 94.3 ± 15%.
As for `COc1cc2nccc(Oc3ccc(NC(=O)Nc4ccc(F)cc4F)c(F)c3)c2cc1OC`, the cell viability in the assay on Molm13 was found to be 98.1 ± 2.7%; with Mv4-11 it was 103 ± 5.7%.
On the same counts, the results for `CC(C)=CCC[C@](C)(O)[C@H]1CC[C@]2(C)[C@@H]1[C@H](O)C[C@@H]1[C@@]3(C)CC[C@H](O)C(C)(C)[C@@H]3[C@@H](O[C@@H]3O[C@H](CO)[C@@H](O)[C@H](O)[C@H]3O[C@@H]3O[C@@H](C)[C@H](O)[C@@H](O)[C@H]3O)C[C@]12C` [Ginsenoside Rg2] are 94.4 ± 23% and 93.6 ± 9.2%.
On the same counts, the results for `COc1cc(Nc2ncc(F)c(Nc3ccc4c(n3)N(COP(=O)(O)O)C(=O)C(C)(C)O4)n2)cc(OC)c1OC` [Fostamatinib (R788)] are 99.7 ± 0.34% and 104 ± 1.8%.
On the same counts, the results for `O=S(=O)(c1cccc2cnccc12)N1CCCNCC1` [Fasudil (HA-1077) hydrochloride] are 91.5 ± 1.8% and 104 ± 5%.
For `Cn1ncc(Cl)c1-c1cc(C(=O)N[C@H](CN)Cc2cccc(F)c2)sc1Cl` [Afuresertib], the cell viability in the assay on Molm13 came out at 111 ± 4.8%; with Mv4-11 it was 113 ± 2.5%.
On the same counts, the results for `CNC(=O)c1cc(Oc2ccc(NC(=O)c3cccc(C(F)(F)F)c3)cc2)ccn1` are 96.3 ± 16% and 103 ± 4.9%.
On the same counts, the results for `O=c1cc(-c2ccc(O)cc2)oc2cc(O)c(O)c(O)c12` [Scutellarein] are 108 ± 3.9% and 100 ± 5.4%.
Turning to `CC(C)c1ccc2oc3nc(N)c(C(=O)O)cc3c(=O)c2c1` [Amlexanox], the cell viability with Molm13 is 96.8 ± 11%; with Mv4-11 it was 92.6 ± 2.2%.
On the same counts, the results for `COc1cc(Nc2c(C#N)cnc3cc(OCCCN4CCN(C)CC4)c(OC)cc23)c(Cl)cc1Cl` [Bosutinib] are 112 ± 24% and 90.8 ± 17%.
On the same counts, the results for `N#CC[C@H](C1CCCC1)n1cc(-c2ncnc3[nH]ccc23)cn1` are 87.6 ± 8.3% and 109 ± 4%.
On the same counts, the results for `FC(F)(F)c1ccc(CNc2ccc(Cc3c[nH]c4ncc(Cl)cc34)cn2)cc1` are 112.2 ± 0.43% and 106 ± 19%.
With `CCN1CCN(Cc2ccc(C(=O)Nc3ccc(C)c(Oc4ccc5c(c4)CC(=O)N5)c3)cc2C(F)(F)F)CC1`, the cell viability turned out to be 110 ± 13% in the assay on Molm13 and 114 ± 6.1% in the assay with Mv4-11.
Consider `COc1ccc2cc1Oc1ccc(cc1)C[C@H]1c3cc(c(OC)cc3CCN1C)Oc1c(O)c(OC)cc3c1[C@H](C2)N(C)CC3` [(+)-Fangchinoline], for which the cell viability in the assay on Molm13 came out at 116 ± 13%; in the assay with Mv4-11, 114 ± 1.3%.
On the same counts, the results for `Cc1ccc(NC(=O)c2ccc(CN3CCN(C)CC3)cc2)cc1Nc1nccc(-c2cccnc2)n1` [Imatinib (mesylate)] are 111 ± 16% and 121 ± 22%.
For the compound `O=C(NCc1cccc(O)c1)Nc1nc(-c2ccncc2)cs1`, the cell viability is 88.6 ± 11% in the assay with Molm13 and 121 ± 9% in the assay on Mv4-11.
On the same counts, the results for `CC(=O)/C(C)=N/O` [2,3-Butanedione 2-Monoxime] are 79.4 ± 21% and 119 ± 7.6%.
On the same counts, the results for `Cc1cc(O)c2c(c1)C(=O)c1cccc(O)c1C2=O` [Chrysophanic Acid] are 93.1 ± 1.7% and 108 ± 12%.
On the same counts, the results for `C[C@@H](Oc1cc(-c2cnn(C3CCNCC3)c2)cnc1N)c1c(Cl)ccc(F)c1Cl` are 107 ± 16% and 100 ± 20%.
As for `CN(C)CCN(C)C(=O)c1ccc(NC(=O)Nc2ccc(-c3nc(N4CCOCC4)c4ccn(CC(F)(F)F)c4n3)cc2)cc1`, the cell viability is 87.9 ± 21% in the assay with Molm13 and 105 ± 3.9% in the assay with Mv4-11.
Consider `O=C(COc1ccc(Cl)cc1)NC1CCC(NC(=O)COc2ccc(Cl)cc2)CC1` (configuration not stated), for which the figures for the cell viability with Molm13 and in the assay with Mv4-11 were 109 ± 1.8% and 111 ± 14%, respectively.
On the same counts, the results for `CC(C)[C@H](CO)Nc1nc(Nc2cccc(Cl)c2)c2ncn(C(C)C)c2n1` [Purvalanol A] are 102 ± 7.3% and 106 ± 12%.
On the same counts, the results for `CNCCNS(=O)(=O)c1cccc2cnccc12` [H-8 (hydrochloride)] are 106 ± 12% and 108 ± 7.2%.
On the same counts, the results for `O=C(Nc1cccnc1)c1cc(-c2ccnc(F)c2)ccc1OCc1ccccc1` are 101 ± 20% and 105 ± 2.3%.
